Results from PubChem BioAssay (NCI).
About 79,000 compounds went through this panel and 15% of them were active in at least one assay; those are over-represented in the sample as a whole. No stated cut-off is given here; in the data, active means growth inhibition above about 70%; inactive means the rest.

What was measured:
[1] = NCI Yeast Anticancer Drug Screen. Data for the rad50 strain (AID 155);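 further: 0% = growth of vehicle-only cultures of the same strain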; conditions: S. cerevisiae rad50 strain growth inhibition; at 50.0 µM; hits give high values
How it was run: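 Compounds were tested on a yeast strain with an engineered DNA damage repair alteration; the reported value is growth inhibition normalised to vehicle treatment.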

[2] = NCI Yeast Anticancer Drug Screen. Data for the mec2-1 strain (AID 157); conditions: S. cerevisiae mec2-1 strain, at 50.0 µM, hits give high values
How it was run: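 Compounds were applied to mec2-1 yeast cells. Their growth was then compared with that of vehicle-treated cultures to give growth inhibition.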

[3] = NCI Yeast Anticancer Drug Screen. Data for the sgs1 mgt1 strain (AID 161);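 further: 0% = growth of cultures given vehicle only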; conditions: S. cerevisiae sgs1 mgt1 strain, at 50.0 µM, hits give high values
How it was run: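 Growth of a repair-deficient yeast mutant was monitored after compound treatment and expressed as inhibition relative to vehicle-treated cultures.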

[4] = NCI Yeast Anticancer Drug Screen. Data for the cln2 rad14 strain (AID 165);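 further: 0% = growth equal to vehicle treated cultures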; conditions: S. cerevisiae cln2 rad14 strain, at 50.0 µM, hits give high values
How it was run: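 Strain: cln2 rad14 yeast, altered in cell cycle control and DNA damage repair. Read-out: growth inhibition vs vehicle.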

[5] = NCI Yeast Anticancer Drug Screen. Data for the bub3 strain (AID 167); conditions: S. cerevisiae bub3 mutant strain, at 50.0 µM, hits give high values
How it was run: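 Growth of a checkpoint-deficient yeast mutant is measured after compound exposure. Values represent inhibition relative to vehicle.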

[6] = NCI Yeast Anticancer Drug Screen. Data for the mlh1 rad18 strain (AID 175); conditions: S. cerevisiae mlh1 rad18 strain growth inhibition; at 50.0 µM; hits give high values
How it was run: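 A repair-deficient yeast strain is exposed to test compound, and growth is scored relative to vehicle-treated controls.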

Measured: growth inhibition

c1cnc2c(c1)-n1cccc1C1(CCOCC1)NN2
inactive: [1] -73.5% | [2] -30.2% | [3] -54.5% | [4] -11.3% | [5] -13.3% | [6] -40.9%

O=[N+]([O-])c1nccn1CCCNc1c2ccccc2nc2ccccc12
inactive: [1] 25.1% | [2] 7.95% | [3] 27.8% | [4] 23.1% | [5] 6.5% | [6] 17.9%

c1ccc2scnc2c1
inactive: [1] 21.2% | [2] 7.25% | [3] 13.7% | [4] -24.5% | [5] 29.2% | [6] 37.2%

ON(Cc1ccccc1)Cc1ccccc1
inactive: [1] -3.95% | [2] -26.9% | [3] 12.9% | [4] 12.8% | [5] 9.5% | [6] -19.1%

COc1cccc(CCNc2ccncc2N)c1
inactive: [1] -22% | [2] -23.7% | [3] -24.6% | [4] -52.2% | [5] -29.1% | [6] 12.9%

Cc1cccn2c(C)nnc12
inactive: [1] 3.4% | [2] 25.7% | [3] -1.35% | [4] 17.6% | [5] 28.1% | [6] 12.7%

O=C1CCN2C(=O)CCN12
inactive: [1] 1.1% | [2] -10.2% | [3] 18.7% | [4] 14.8% | [5] 11% | [6] 2.35%

N#Cc1ccc(NC(=O)C(CC(=O)OCc2ccccc2)NC(=O)OCc2ccccc2)cc1 (stereo unspecified)
inactive: [1] -2.75% | [2] 4.65% | [3] 3.85% | [4] 7.3% | [5] 50.8% | [6] -8.05%

COC(=O)c1c(C(=O)c2ccccc2)nnn1-c1cccc(C(F)(F)F)c1
inactive: [1] -14.1% | [2] -32.7% | [3] -19% | [4] -3.85% | [5] -28.7% | [6] 0.35%

CC(CO)CCNc1ncnc2c1ncn2CCC#N (stereo unspecified)
inactive: [1] -9.3% | [2] 10.1% | [3] -46.5% | [4] -19.9% | [5] 6.95% | [6] -13.4%

CC(O)c1ccc(N=NN(C)C)cc1 (stereo unspecified)
inactive: [1] -2.5% | [2] 2.75% | [3] -3.15% | [4] -1.55% | [5] 0% | [6] 21.2%

CCN(CC)c1ccc(/C=C2\SC(=S)NC2=O)cc1
inactive: [1] 2.95% | [2] 4.65% | [3] 27.6% | [4] 9.95% | [5] 9.35% | [6] 7.75%

CN1N=Nc2ccccc2C1(O)c1ccccc1 (stereo unspecified)
inactive: [1] 8.7% | [2] -3.05% | [3] 0.25% | [4] -18.6% | [5] -11.9% | [6] 6.9%

CN1NC(c2ccccc2)=NN=C1c1ccccc1
inactive: [1] -8.5% | [2] 21.9% | [3] 11.3% | [4] 0.75% | [5] 15.8% | [6] 3.65%

O=C(CCCSCCCC(=O)N/N=C/c1ccccc1O)N/N=C\c1ccccc1O
inactive: [1] 4.7% | [2] -0.5% | [3] 4.95% | [4] 0.75% | [5] 6.65% | [6] 19.8%

CC/C=C\CCCCC
inactive: [1] 0.4% | [2] -13.7% | [3] -12.6% | [4] 0.05% | [5] -10.8% | [6] 4.7%

CC(C)(C)OC(=O)N1CCCC1C(=O)NC(c1ccccc1)c1ccccc1 (stereo unspecified)
inactive: [1] -35.1% | [2] -56.5% | [3] -37.5% | [4] -18.9% | [5] -13.4% | [6] -40.1%

CCCCCCCCCCCCCCCCCCNC(=O)Nc1cc(C(C)C)ccc1C
inactive: [1] -13.3% | [2] -22.1% | [3] -14.8% | [4] -47.1% | [5] -2.7% | [6] -30.6%

CCOC1C(Br)Cn2c(=O)c3cc4ccccc4cc3c(=O)n2C1C (stereo unspecified)
inactive: [1] 61.2% | [2] 8.15% | [3] 21.6% | [4] 44.3% | [5] 33.6% | [6] 33.2%

CCOC(=O)c1cnc2cc3c(cc2c1Nc1cccc(C(F)(F)F)c1)OCO3
inactive: [1] 5.95% | [2] -8.85% | [3] -9.5% | [4] -6.45% | [5] -2.75% | [6] -11.6%

CC(C)C(=O)OCCCc1ccccc1
inactive: [1] 11.7% | [2] -5.3% | [3] 1.8% | [4] 7.45% | [5] 21.5% | [6] 12.8%

COc1ccc(/C=C2\N=C(c3cc(OC)c(OC)c(OC)c3)OC2=O)cc1OC
inactive: [1] 7.1% | [2] 10.9% | [3] 8.5% | [4] 29.9% | [5] -1.85% | [6] 25.1%

CC1CC[N+]2(C)CCCC12 (stereo unspecified)
inactive: [1] 1.1% | [2] -4.4% | [3] -5.3% | [4] -39.3% | [5] -23.9% | [6] -12.4%

C=C(CCCC(C)OC(=O)NC(C)c1cccc2ccccc12)[Si](C)(C)C (stereo unspecified)
inactive: [1] -41.7% | [2] -20.1% | [3] -19.6% | [4] -6.6% | [5] 8.3% | [6] -26.4%

O=C1C2=C(c3ccccc31)C(c1ccc(Cl)cc1)NC(=S)N2 (stereo unspecified)
inactive: [1] 52.6% | [2] 26.5% | [3] 57.8% | [4] 35.2% | [5] 44.4% | [6] 60.1%

CCCCC(CC)COC(=O)CSC#N (stereo unspecified)
inactive: [1] -6.7% | [2] -7.55% | [3] -9.85% | [4] -15.6% | [5] 2.05% | [6] -15.1%

O=c1c2ccccc2[nH]c2c(O)ccc(O)c12
inactive: [1] 18.3% | [2] -1.65% | [3] 6.55% | [4] 7.65% | [5] -1.55% | [6] 12.7%

Fc1ccc(N2C(c3ccccc3)=N[C@@H](N3CCOCC3)[C@@H]2N2CCOCC2)cc1
inactive: [1] 21.4% | [2] 11.2% | [3] 4.2% | [4] -19.9% | [5] -2.2% | [6] 20%

CN(C)Cc1cccc(-c2ccccc2)c1O
inactive: [1] 21.8% | [2] -4.9% | [3] 12% | [4] -15.8% | [5] 5.3% | [6] 17.2%

COC1(OC)CCC(OC)(OC)C(OC)(OC)C1(OC)OC
inactive: [1] 4.75% | [2] 8.1% | [3] 11.7% | [4] -4.2% | [5] -16.2% | [6] 2.75%

CC(C)=CC1C(CBr)C1(C)C (stereo unspecified)
inactive: [1] 2.3% | [2] -15.2% | [3] -12.2% | [4] -26.2% | [5] -10.1% | [6] -11%

O=C(Nc1ccccn1)OCCCl
inactive: [1] -1.6% | [2] 0.6% | [3] 4.35% | [4] 10.1% | [5] -28.2% | [6] 7.1%

COC(=O)C1(CC(=O)/C=C/c2ccccc2)NC(=S)NC(=O)C1C#N (stereo unspecified)
inactive: [1] 15.7% | [2] -3.65% | [3] -8.4% | [4] 10.1% | [5] -19.9% | [6] 9.9%

Cc1cccc(C(=O)N(C)C(c2ccco2)P(=O)(c2ccccc2)c2ccccc2)c1 (stereo unspecified)
inactive: [1] 19.9% | [2] -16.4% | [3] 68.2% | [4] 27.1% | [5] 33.1% | [6] 2.9%

CCCCC(CC)(CO)CO
inactive: [1] 11.2% | [2] 3.95% | [3] 5.35% | [4] 1.05% | [5] -4.55% | [6] 16.6%

CCOC(=O)/C(=C(/C)N=Cc1ccccc1[N+](=O)[O-])C(NN=O)c1ccccc1[N+](=O)[O-] (stereo unspecified)
inactive: [1] 11.9% | [2] 4.85% | [3] -9.55% | [4] 8.5% | [5] -5% | [6] 17.8%

O=C(Cc1nc2ccc([N+](=O)[O-])cc2[nH]c1=O)C(=O)Nc1ccccc1[N+](=O)[O-]
inactive: [1] 25.6% | [2] 8.8% | [3] 11.1% | [4] 12.2% | [5] 15.8% | [6] 6.05%

Cc1ccccc1NC(=O)Oc1ccc2c(C)cc(=O)oc2c1
inactive: [1] -3% | [2] 12.2% | [3] 14.4% | [4] -17.2% | [5] 14.3% | [6] 24.9%

CCCCCCCCCCCc1cc(=O)c2c(O)cccc2o1
inactive: [1] -5% | [2] -28.6% | [3] 9.55% | [4] -3.9% | [5] 4% | [6] -14.4%

Cc1cc(=O)n(-c2ccc(-c3ccc(-n4c(C)c(C(=O)O)c(C)cc4=O)cc3)cc2)c(C)c1C(=O)O
inactive: [1] -45% | [2] 6.35% | [3] 19.3% | [4] 24.1% | [5] -2.4% | [6] 27.6%

CN(C)N1C(=C(C#N)C#N)C(c2ccccc2)CC1C#N (stereo unspecified)
inactive: [1] 9.55% | [2] 12.9% | [3] -22.8% | [4] 13.2% | [5] -25.8% | [6] -41.5%
